PubChem BioAssay (NCI)
This is part of a sample that, as a whole, favours compounds with a hit. Of some 79,000 tested, about 15% had one in any assay. Active and inactive are the calls of the source. Cut-off read from the data, not from the text of the source: active = growth inhibition above about 70%; inactive = the rest.

Legend:
[1] = NCI Yeast Anticancer Drug Screen. Data for the rad50 strain (AID 155);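 note: 0% = growth of vehicle-only cultures of the same strain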; settings: S. cerevisiae rad50 strain growth inhibition, active compounds read high
Outline: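 Readout: growth inhibition relative to vehicle-treated cultures. Compound exposure was carried out in a genetically defined yeast strain deficient in DNA damage repair.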

[2] = NCI Yeast Anticancer Drug Screen. Data for the mec2-1 strain (AID 157); settings: S. cerevisiae mec2-1 strain, active compounds read high
Outline: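 Compounds were applied to mec2-1 yeast cells. Their growth was then compared with that of vehicle-treated cultures to give growth inhibition.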

[3] = NCI Yeast Anticancer Drug Screen. Data for the sgs1 mgt1 strain (AID 161);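 note: 0% = growth of cultures given vehicle only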; settings: S. cerevisiae sgs1 mgt1 strain, active compounds read high
Outline: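 Compounds are added to genetically altered yeast, and growth is compared with cultures given vehicle alone to give percent inhibition.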

[4] = NCI Yeast Anticancer Drug Screen. Data for the cln2 rad14 strain (AID 165);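 note: 0% = growth equal to vehicle treated cultures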; settings: S. cerevisiae cln2 rad14 strain, active compounds read high
Outline: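 Strain: cln2 rad14 yeast, altered in cell cycle control and DNA damage repair. Read-out: growth inhibition vs vehicle.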

[5] = NCI Yeast Anticancer Drug Screen. Data for the bub3 strain (AID 167); settings: S. cerevisiae bub3 mutant strain, active compounds read high
Outline: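 Readout: yeast growth inhibition, expressed relative to vehicle-only wells. The test organism is a mutant strain from a panel with lesions in DNA repair or checkpoint genes.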

[6] = NCI Yeast Anticancer Drug Screen. Data for the mlh1 rad18 strain (AID 175); settings: S. cerevisiae mlh1 rad18 strain growth inhibition, active compounds read high
Outline: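 A repair-deficient yeast strain is exposed to test compound, and growth is scored relative to vehicle-treated controls.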

[7] = at 5.0 µM (retest, dose inferred, filed as 0.5)
[8] = at 50.0 µM (retest, dose inferred, filed as 5.0)

Measured: growth inhibition

FC(F)(F)c1nc(Cl)nc2nc[nH]c12
inactive: [1]; [7] 3% | [1]; [8] -9% | [1]; at 50.0 µM 26.4% | [2]; [7] -7% | [2]; [8] -2% | [2]; at 50.0 µM 6.1% | [3]; [7] -3% | [3]; [8] -10% | [3]; at 50.0 µM -31.4% | [4]; [7] -3% | [4]; [8] 0% | [4]; at 50.0 µM 17.4% | [5]; [7] -1% | [5]; [8] 4% | [5]; at 50.0 µM -21.7% | [6]; [7] 0% | [6]; [8] -8% | [6]; at 50.0 µM -4.75%

COCC(O)Cn1cc([N+](=O)[O-])nc1C (stereo unspecified)
inactive: [1]; [7] 4% | [1]; [8] -1% | [1]; at 50.0 µM 2.7% | [2]; [7] 1% | [2]; [8] -3% | [2]; at 50.0 µM -5.25% | [3]; [7] -1% | [3]; [8] 2% | [3]; at 50.0 µM -4.8% | [4]; [7] 0% | [4]; [8] -2% | [4]; at 50.0 µM 9.45% | [5]; [7] -4% | [5]; [8] -4% | [5]; at 50.0 µM 19.2% | [6]; [7] 6% | [6]; [8] 4% | [6]; at 50.0 µM 9.4%

NC1NCCC(=O)N1CCc1c[nH]c2ccccc12 (stereo unspecified)
active: [1]; [8] 99% | [2]; [8] 100% | [3]; [8] 99% | [5]; [8] 100% | [5]; at 50.0 µM 74.5% | [6]; [8] 100%
inactive: [1]; [7] -18% | [1]; at 50.0 µM 65.9% | [2]; [7] 7% | [2]; at 50.0 µM 54.9% | [3]; [7] -22% | [3]; at 50.0 µM 54.4% | [5]; [7] -26% | [6]; [7] -12% | [6]; at 50.0 µM 53.6%

OC(Cc1cccnc1)(c1ccccc1)c1ccc(Cl)cc1 (stereo unspecified)
active: [1]; at 50.0 µM 97.5% | [2]; [8] 80% | [2]; at 50.0 µM 98% | [3]; [8] 79% | [3]; at 50.0 µM 97.3% | [4]; at 50.0 µM 94.2% | [6]; [8] 71% | [6]; at 50.0 µM 98%
inactive: [1]; [7] -7% | [1]; [8] 69% | [2]; [7] -3% | [3]; [7] 6% | [4]; [7] -1% | [4]; [8] 64% | [6]; [7] -5%

C=C1C2Oc3ccccc3C1N(c1ccccc1)O2 (stereo unspecified)
inactive: [1]; [7] 9% | [1]; [8] 23% | [1]; at 50.0 µM 35% | [2]; [7] 8% | [2]; [8] 35% | [2]; at 50.0 µM 19.9% | [4]; [7] 4% | [4]; [8] 24% | [4]; at 50.0 µM 39.1% | [5]; [7] 1% | [5]; [8] 26% | [5]; at 50.0 µM 9.45% | [6]; [7] 5% | [6]; [8] 35%
active: [6]; at 50.0 µM 70.5%

COC(=O)c1c(COC(=O)NC(C)C)c2n(c1C)CS(=O)(=O)C2
inactive: [1]; [7] -38% | [1]; [8] -8% | [2]; [7] 3% | [2]; [8] 5% | [4]; [7] -6% | [4]; [8] -20% | [5]; [7] -18% | [5]; [8] 3% | [6]; [7] -35% | [6]; [8] -32%
active: [1]; at 50.0 µM 97.3% | [2]; at 50.0 µM 98.5% | [4]; at 50.0 µM 98% | [5]; at 50.0 µM 97% | [6]; at 50.0 µM 97.7%

CC1CN(C(=S)NNC(C)c2cc3ccccc3cn2)CC(C)O1 (stereo unspecified)
inactive: [1]; [7] 30% | [2]; [7] 38% | [3]; [7] 26% | [4]; [7] 15% | [6]; [7] 39%
active: [1]; [8] 96% | [1]; at 50.0 µM 87% | [2]; [8] 99% | [2]; at 50.0 µM 89.8% | [3]; [8] 98% | [3]; at 50.0 µM 90.5% | [4]; [8] 98% | [4]; at 50.0 µM 90% | [6]; [8] 98% | [6]; at 50.0 µM 91.3%

Cc1cc(-c2ccccc2)c(C)c(-c2ccccc2)c1-c1ccccc1
inactive: [1]; [7] 5% | [1]; [8] 4% | [2]; [7] 0% | [2]; [8] -1% | [2]; at 50.0 µM 37.9% | [4]; [7] -5% | [4]; [8] 64% | [5]; [7] -13% | [5]; [8] 13% | [5]; at 50.0 µM 57.4% | [6]; [7] 1% | [6]; [8] 16% | [6]; at 50.0 µM 60.8%
active: [1]; at 50.0 µM 74.6% | [4]; at 50.0 µM 80.7%

O=C(CC(O)(C(F)(F)F)C(F)(F)F)C(c1ccccc1)C(O)(C(F)(F)F)C(F)(F)F (stereo unspecified)
inactive: [1]; [7] 6% | [2]; [7] 13% | [4]; [7] 13% | [5]; [7] -14% | [5]; [8] 41% | [6]; [7] 5%
active: [1]; [8] 82% | [1]; at 50.0 µM 71.8% | [2]; [8] 79% | [2]; at 50.0 µM 91.5% | [4]; [8] 92% | [4]; at 50.0 µM 90.5% | [5]; at 50.0 µM 83.2% | [6]; [8] 93% | [6]; at 50.0 µM 93.6%

O=S(=O)(Sc1ccccc1)C(c1ccccc1)c1ccccc1
active: [1]; [8] 72% | [2]; [8] 71% | [5]; [8] 97% | [6]; [8] 72%
inactive: [1]; [7] 3% | [1]; at 50.0 µM -21.6% | [2]; [7] 2% | [2]; at 50.0 µM -1.25% | [3]; [7] 2% | [3]; [8] 66% | [3]; at 50.0 µM 14.1% | [5]; [7] -4% | [5]; at 50.0 µM 62% | [6]; [7] 4% | [6]; at 50.0 µM 6.85%
